Measured values taken from PMC9911399, “Two distinct binding modes provide the RNA-binding protein RbFox with extraordinary sequence specificity”.
Changes are numbered by the printed parent chain; changes in the protein carry UniProt numbers. In all, about 16,000 sequences were measured (“ka relative to ugcaugu”: median about 0.096, highest 2% from about 0.35 on). This excerpt belongs to a sample that is enriched for the highest values.

T1: RBFOX1 RRM RbFoxmut (Fox-RRM*) (Homo sapiens, UniProt Q9NWB1 109-208, R118D;E147R;N151S;E152T)
T1 sequence: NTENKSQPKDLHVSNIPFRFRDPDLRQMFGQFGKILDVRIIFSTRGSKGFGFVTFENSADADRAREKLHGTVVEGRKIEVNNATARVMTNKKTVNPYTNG

B1: UGGUGUC (DNA:RNA)
RNA: GGGAGACCGGAAUUCAGAUUGUCCUGGUGUCUUAAAUCCCGUCGUAGCCACCA
DNA 1: CAATCTGAATTCCGGTCTCCC
DNA 2: TGGTGGCTACGACGGGATT
B2: AAUUGGG (DNA:RNA)
RNA: B1 RNA with U25A, G26A, G27U, U30G, C31G
DNA 1: CAATCTGAATTCCGGTCTCCC
DNA 2: TGGTGGCTACGACGGGATT
B3: UGUUGGC (DNA:RNA)
RNA: B1 RNA with G27U, U30G
DNA 1: CAATCTGAATTCCGGTCTCCC
DNA 2: TGGTGGCTACGACGGGATT
B4: GUUAACC (DNA:RNA)
RNA: B1 RNA with U25G, G26U, G27U, U28A, G29A, U30C
DNA 1: CAATCTGAATTCCGGTCTCCC
DNA 2: TGGTGGCTACGACGGGATT
B5: UUCCCAG (DNA:RNA)
RNA: B1 RNA with G26U, G27C, U28C, G29C, U30A, C31G
DNA 1: CAATCTGAATTCCGGTCTCCC
DNA 2: TGGTGGCTACGACGGGATT
B6: GUUACAG (DNA:RNA)
RNA: GGGAGACCGGAAUUCAGAUUGUCCGUUACAGUUAAAUCCCGUCGUAGCCACCA
DNA 1: CAATCTGAATTCCGGTCTCCC
DNA 2: TGGTGGCTACGACGGGATT
B7: AGGUUGU (DNA:RNA)
RNA: B1 RNA with U25A, G29U, U30G, C31U
DNA 1: CAATCTGAATTCCGGTCTCCC
DNA 2: TGGTGGCTACGACGGGATT
B8: AGGUUUG (DNA:RNA)
RNA: B1 RNA with U25A, G29U, C31G
DNA 1: CAATCTGAATTCCGGTCTCCC
DNA 2: TGGTGGCTACGACGGGATT
B9: AGGUUCG (DNA:RNA)
RNA: B1 RNA with U25A, G29U, U30C, C31G
DNA 1: CAATCTGAATTCCGGTCTCCC
DNA 2: TGGTGGCTACGACGGGATT
B10: GUUCAGG (DNA:RNA)
RNA: B6 RNA with A28C, C29A, A30G
DNA 1: CAATCTGAATTCCGGTCTCCC
DNA 2: TGGTGGCTACGACGGGATT
B11: GUCCAGG (DNA:RNA)
RNA: B6 RNA with U27C, A28C, C29A, A30G
DNA 1: CAATCTGAATTCCGGTCTCCC
DNA 2: TGGTGGCTACGACGGGATT
B12: ACCAGGU (DNA:RNA)
RNA: B6 RNA with G25A, U26C, U27C, C29G, A30G, G31U
DNA 1: CAATCTGAATTCCGGTCTCCC
DNA 2: TGGTGGCTACGACGGGATT
B13: AGCGAUU (DNA:RNA)
RNA: B1 RNA with U25A, G27C, U28G, G29A, C31U
DNA 1: CAATCTGAATTCCGGTCTCCC
DNA 2: TGGTGGCTACGACGGGATT
B14: CUCACAU (DNA:RNA)
RNA: B6 RNA with G25C, U27C, G31U
DNA 1: CAATCTGAATTCCGGTCTCCC
DNA 2: TGGTGGCTACGACGGGATT
B15: AUGCAGC (DNA:RNA)
RNA: B1 RNA with U25A, G26U, U28C, G29A, U30G
DNA 1: CAATCTGAATTCCGGTCTCCC
DNA 2: TGGTGGCTACGACGGGATT
B16: AGUCCCU (DNA:RNA)
RNA: B6 RNA with G25A, U26G, A28C, A30C, G31U
DNA 1: CAATCTGAATTCCGGTCTCCC
DNA 2: TGGTGGCTACGACGGGATT
B17: GAAGUCC (DNA:RNA)
RNA: B6 RNA with U26A, U27A, A28G, C29U, A30C, G31C
DNA 1: CAATCTGAATTCCGGTCTCCC
DNA 2: TGGTGGCTACGACGGGATT
B18: UGCCAGA (DNA:RNA)
RNA: B1 RNA with G27C, U28C, G29A, U30G, C31A
DNA 1: CAATCTGAATTCCGGTCTCCC
DNA 2: TGGTGGCTACGACGGGATT
B19: GUGGUUG (DNA:RNA)
RNA: B6 RNA with U27G, A28G, C29U, A30U
DNA 1: CAATCTGAATTCCGGTCTCCC
DNA 2: TGGTGGCTACGACGGGATT
B20: UUGGUUG (DNA:RNA)
RNA: B1 RNA with G26U, U28G, G29U, C31G
DNA 1: CAATCTGAATTCCGGTCTCCC
DNA 2: TGGTGGCTACGACGGGATT
B21: UCCUUGG (DNA:RNA)
RNA: B1 RNA with G26C, G27C, G29U, U30G, C31G
DNA 1: CAATCTGAATTCCGGTCTCCC
DNA 2: TGGTGGCTACGACGGGATT
B22: GUGGUGG (DNA:RNA)
RNA: B6 RNA with U27G, A28G, C29U, A30G
DNA 1: CAATCTGAATTCCGGTCTCCC
DNA 2: TGGTGGCTACGACGGGATT
B23: GUCGUGG (DNA:RNA)
RNA: B6 RNA with U27C, A28G, C29U, A30G
DNA 1: CAATCTGAATTCCGGTCTCCC
DNA 2: TGGTGGCTACGACGGGATT
B24: UUGUUGG (DNA:RNA)
RNA: B1 RNA with G26U, G29U, U30G, C31G
DNA 1: CAATCTGAATTCCGGTCTCCC
DNA 2: TGGTGGCTACGACGGGATT
B25: UCCGUCA (DNA:RNA)
RNA: B1 RNA with G26C, G27C, U28G, G29U, U30C, C31A
DNA 1: CAATCTGAATTCCGGTCTCCC
DNA 2: TGGTGGCTACGACGGGATT
B26: GUAGCCA (DNA:RNA)
RNA: B6 RNA with U27A, A28G, A30C, G31A
DNA 1: CAATCTGAATTCCGGTCTCCC
DNA 2: TGGTGGCTACGACGGGATT
B27: ACACUGG (DNA:RNA)
RNA: B6 RNA with G25A, U26C, U27A, A28C, C29U, A30G
DNA 1: CAATCTGAATTCCGGTCTCCC
DNA 2: TGGTGGCTACGACGGGATT
B28: CCCCAGA (DNA:RNA)
RNA: GGGAGACCGGAAUUCAGAUUGUCCCCCCAGAUUAAAUCCCGUCGUAGCCACCA
DNA 1: CAATCTGAATTCCGGTCTCCC
DNA 2: TGGTGGCTACGACGGGATT
B29: UAAACAG (DNA:RNA)
RNA: B6 RNA with G25U, U26A, U27A
DNA 1: CAATCTGAATTCCGGTCTCCC
DNA 2: TGGTGGCTACGACGGGATT
B30: CACGGCC (DNA:RNA)
RNA: B28 RNA with C26A, C28G, A29G, G30C, A31C
DNA 1: CAATCTGAATTCCGGTCTCCC
DNA 2: TGGTGGCTACGACGGGATT
B31: GCCUUAA (DNA:RNA)
RNA: B28 RNA with C25G, C28U, A29U, G30A
DNA 1: CAATCTGAATTCCGGTCTCCC
DNA 2: TGGTGGCTACGACGGGATT
B32: GGCCUUG (DNA:RNA)
RNA: B28 RNA with C25G, C26G, A29U, G30U, A31G
DNA 1: CAATCTGAATTCCGGTCTCCC
DNA 2: TGGTGGCTACGACGGGATT
B33: GCUUGCC (DNA:RNA)
RNA: B1 RNA with U25G, G26C, G27U, U30C
DNA 1: CAATCTGAATTCCGGTCTCCC
DNA 2: TGGTGGCTACGACGGGATT
B34: GUCGGCC (DNA:RNA)
RNA: B6 RNA with U27C, A28G, C29G, A30C, G31C
DNA 1: CAATCTGAATTCCGGTCTCCC
DNA 2: TGGTGGCTACGACGGGATT
B35: GCCUUGA (DNA:RNA)
RNA: B28 RNA with C25G, C28U, A29U
DNA 1: CAATCTGAATTCCGGTCTCCC
DNA 2: TGGTGGCTACGACGGGATT
B36: GCCUUUU (DNA:RNA)
RNA: B28 RNA with C25G, C28U, A29U, G30U, A31U
DNA 1: CAATCTGAATTCCGGTCTCCC
DNA 2: TGGTGGCTACGACGGGATT
B37: GCCUUCA (DNA:RNA)
RNA: B28 RNA with C25G, C28U, A29U, G30C
DNA 1: CAATCTGAATTCCGGTCTCCC
DNA 2: TGGTGGCTACGACGGGATT
B38: GCCUGCG (DNA:RNA)
RNA: B28 RNA with C25G, C28U, A29G, G30C, A31G
DNA 1: CAATCTGAATTCCGGTCTCCC
DNA 2: TGGTGGCTACGACGGGATT
B39: GCCUUGC (DNA:RNA)
RNA: B28 RNA with C25G, C28U, A29U, A31C
DNA 1: CAATCTGAATTCCGGTCTCCC
DNA 2: TGGTGGCTACGACGGGATT
B40: GCCUUGU (DNA:RNA)
RNA: B28 RNA with C25G, C28U, A29U, A31U
DNA 1: CAATCTGAATTCCGGTCTCCC
DNA 2: TGGTGGCTACGACGGGATT
B41: GCCUCGU (DNA:RNA)
RNA: B28 RNA with C25G, C28U, A29C, A31U
DNA 1: CAATCTGAATTCCGGTCTCCC
DNA 2: TGGTGGCTACGACGGGATT
B42: GGCGGCC (DNA:RNA)
RNA: B1 RNA with U25G, G27C, U28G, U30C
DNA 1: CAATCTGAATTCCGGTCTCCC
DNA 2: TGGTGGCTACGACGGGATT

The binders below were run against T1, RBFOX1 RRM RbFoxmut (Fox-RRM*) (assay: EMSA; HiTS-Eq, 1 nM pool, 10 min; buffer printed only for the single-RNA assays: 10 mM Tris pH 7.5, 150 mM NaCl, 3.4 mM EDTA, 0.001% NP-40, 30 C). Details: tags: His6 N-terminal (pET28a); label: 5' 32P.
Summary of the method: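 Relative association constants, normalised to the cognate motif, were derived by comparing read counts of each RNA species with those of the control reaction. The RNA sequenced was the free fraction, separated by 8% native PAGE after a 10 min equilibration in 50 µL of 1 nM 5′-radiolabelled RNA (7 randomized nucleotides) with increasing concentrations of purified wild-type or mutant RbFox RRM.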

Binder	binding signal
B1	0.281 KA relative to UGCAUGU
B2	0.0731 KA relative to UGCAUGU
B3	0.0854 KA relative to UGCAUGU
B4	0.0736 KA relative to UGCAUGU
B5	0.103 KA relative to UGCAUGU
B6	0.114 KA relative to UGCAUGU
B7	0.332 KA relative to UGCAUGU
B8	0.525 KA relative to UGCAUGU
B9	0.357 KA relative to UGCAUGU
B10	0.0776 KA relative to UGCAUGU
B11	0.0991 KA relative to UGCAUGU
B12	0.11 KA relative to UGCAUGU
B13	0.072 KA relative to UGCAUGU
B14	0.0911 KA relative to UGCAUGU
B15	0.106 KA relative to UGCAUGU
B16	0.0659 KA relative to UGCAUGU
B17	0.0491 KA relative to UGCAUGU
B18	0.116 KA relative to UGCAUGU
B19	0.737 KA relative to UGCAUGU
B20	0.65 KA relative to UGCAUGU
B21	0.0776 KA relative to UGCAUGU

Binder	binding signal
B22	0.15 KA relative to UGCAUGU
B23	0.112 KA relative to UGCAUGU
B24	0.117 KA relative to UGCAUGU
B25	0.111 KA relative to UGCAUGU
B26	0.082 KA relative to UGCAUGU
B27	0.123 KA relative to UGCAUGU
B28	0.0916 KA relative to UGCAUGU
B29	0.0612 KA relative to UGCAUGU
B30	0.18 KA relative to UGCAUGU
B31	0.0981 KA relative to UGCAUGU
B32	0.478 KA relative to UGCAUGU
B33	0.239 KA relative to UGCAUGU
B34	0.214 KA relative to UGCAUGU
B35	0.561 KA relative to UGCAUGU
B36	0.0724 KA relative to UGCAUGU
B37	0.146 KA relative to UGCAUGU
B38	0.172 KA relative to UGCAUGU
B39	0.387 KA relative to UGCAUGU
B40	0.714 KA relative to UGCAUGU
B41	0.224 KA relative to UGCAUGU
B42	0.16 KA relative to UGCAUGU
